{"source": "PubChem BioAssay (NCATS)", "note": "Values joined by “and” are separate entries in the source; they are usually repeats but may differ in a detail not shown here. Identical values can stand only once. Results filed as inconclusive are left out. Some structures have more than one record in an assay (separate samples or runs), and their calls can disagree. Active and inactive are the calls of the source. Calls come from the whole dose curve; as a rule, active = well fitted curve in the direction sought with a large enough effect; inconclusive = small, poorly fitted or top-dose-only effect, or another doubt; inactive = no such curve, though single readings can be large; an effect the other way counts as inactive or inconclusive. % is set by controls: 0 for no effect and ±100 for the full control effect; potency is the fitted concentration of half-maximal effect.", "data": [{"assay": "Confirmatory qHTS for small molecule stabilizers of the endoplasmic reticulum resident proteome: Secreted ER Calcium Modulated Protein (SERCaMP) assay (AID 1508628); note: nearly all actives have a fitted effect of over 40% in size", "conditions": "SERCaMP secreted luciferase ER calcium/proteostasis reporter; series mostly up to 76.3 µM", "how_it_was_run": "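We seeded SH-SY5Y-GLuc-SERCaMP cells, added compounds (three concentrations in the primary run, eleven up to 76.6 uM in confirmation), incubated 16 h, depleted ER calcium with thapsigargin, and read luciferase 4 h later.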", "values": [{"compound": "CC(C)[C@@]1(NC(=O)[C@@H]2C[C@H]3c4cccc5[nH]cc(c45)C[C@@H]3N(C)C2)O[C@@]2(O)[C@H]3CCCN3C(=O)[C@H](Cc3ccccc3)N2C1=O", "Potency": "35.5 µM (active) and inactive"}, {"compound": "CCC(Sc1ccccc1)C(=O)OC1CC2CCC(C1)N2C", "note": "(stereo unspecified)", "Potency": "5.62 µM (active)"}, {"compound": "Cl.Cl.Cl.Cl.Cl.Cl.N.N.N.N.NNNNN.NNNNN.O.O.[Ru].[Ru].[Ru]", "Potency": "15.8 µM (active)"}, {"compound": "CC(C)(O)C1O[C@H]2CC[C@@]3(C)[C@@](O)(CC[C@H]4Cc5c([nH]c6ccccc56)[C@@]43C)C2=CC1=O", "note": "(stereo partly specified)", "Potency": "39.8 µM (active)"}, {"compound": "C[C@@H](C(=O)OC1C[C@H]2CC[C@@H](C1)N2C)c1ccc(Br)cc1", "note": "(stereo partly specified)", "Potency": "31.6 µM (active)"}, {"compound": "c1ccc2sc(C3(N4CCCC4)CCCCC3)cc2c1", "Potency": "39.8 µM (active)"}, {"compound": "NC(N)=NCCCCCCCCCCN=C(N)N", "Potency": "inactive"}, {"compound": "C[C@H]1C[C@H](C)C(=O)[C@@H]([C@H](O)CC2CC(=O)NC(=O)C2)C1", "Potency": "0.282 µM (active)"}, {"compound": "COc1ccc2[nH]cc(C3=CCNCC3)c2c1", "Potency": "12.6 µM (active) and 35.5 µM (active)"}, {"compound": "C=CCN1CCC2(C)c3cc(O)ccc3CC1C2C", "note": "(stereo unspecified)", "Potency": "inactive"}, {"compound": "CC(C)C[C@H](NC(=O)[C@H](Cc1ccccc1)NC(=O)CNC(=O)[C@H](C)NC(=O)[C@@H](N)Cc1ccc(O)cc1)C(=O)O", "activity change, negative = decrease": "16.6% [at 9.4 µM] (inactive)"}, {"compound": "CCN(CC)CCO[C@H]1CC[C@@]2(C)C(=CC[C@@H]3[C@H]2CC[C@]2(C)C(=O)CC[C@H]32)C1", "Potency": "31.6 µM (active)"}]}, {"assay": "Cell Viability qHTS for small molecule stabilizers of the endoplasmic reticulum resident proteome (AID 1508629);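 note: compound exposure about 46 h in total before the viability read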;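 for max response: human SH-SY5Y neuroblastoma cells carrying the GLuc-SERCaMP reporter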", "conditions": "cell viability counter-screen, 100 nM thapsigargin for final 4 h", "values": [{"compound": "CC(C)[C@@]1(NC(=O)[C@@H]2C[C@H]3c4cccc5[nH]cc(c45)C[C@@H]3N(C)C2)O[C@@]2(O)[C@H]3CCCN3C(=O)[C@H](Cc3ccccc3)N2C1=O", "max response": "-30.4% (inactive)"}, {"compound": "Cn1c2c(c3ccccc31)CCNCC2", "max response": "24.2% (inactive)"}, {"compound": "Cl.Cl.Cl.Cl.Cl.Cl.N.N.N.N.NNNNN.NNNNN.O.O.[Ru].[Ru].[Ru]", "max response": "7.14% (inactive)"}, {"compound": "C[C@@H](C(=O)OC1C[C@H]2CC[C@@H](C1)N2C)c1ccc(Br)cc1", "note": "(stereo partly specified)", "max response": "-11% (inactive)"}, {"compound": "CC(C)=CCCN1CCC(NC(=O)C(O)(c2ccccc2)C2CCCC2)CC1", "note": "(stereo unspecified)", "max response": "3.9% (inactive)"}, {"compound": "CC(=O)C1=C(O)[C@@H]2[C@@H]3c4c[nH]c5cccc(c45)C[C@@H]3C(C)(C)N2C1=O", "max response": "-1.84% (inactive)"}, {"compound": "CC(C)C[C@H](NC(=O)[C@H](Cc1ccccc1)NC(=O)CNC(=O)[C@H](C)NC(=O)[C@@H](N)Cc1ccc(O)cc1)C(=O)O", "max response": "9.07% (inactive)"}, {"compound": "CN1CC[C@@]2(c3cccc(O)c3)Cc3nc4ccccc4cc3C[C@H]2C1", "max response": "-3.73% (inactive)"}, {"compound": "CCN(CC)CCO[C@H]1CC[C@@]2(C)C(=CC[C@@H]3[C@H]2CC[C@]2(C)C(=O)CC[C@H]32)C1", "Potency": "12.6 µM (active)"}]}]}
